{"source": "PubChem BioAssay AID449762", "about": "(Southern Research Specialized Biocontainment Screening …, 2010)", "note": "In all, about 330,000 compounds went through this assay and about 1,900 (0.58%) were called active. Inconclusive results (about 4%) are left out. Only a sample is shown. Entries with a potency or affinity are not part of this list. A number with no mark means an inactive call. Cut-off read from the data, not from the text of the source: inconclusive = inhibition above about 70% without an active follow-up result; inactive = below that."}
{"experiment": "M. tuberculosis growth inhibition, HTS (AID 449762);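 note: bacterial growth assessed after seven days of incubation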", "conditions": "M. tuberculosis H37Rv growth inhibition, 7H9 media; at 25 µM; active compounds read high", "units": {"inhibition": "%"}}
{"molecule": "COc1cccc(/C=N/n2c(COc3ccccc3)n[nH]c2=S)c1", "inhibition": 0.11}
{"molecule": "Cc1cccc(/C=N/n2c(COc3ccccc3)n[nH]c2=S)c1", "inhibition": 9.89}
{"molecule": "Cc1ccsc1/C=N/NC(=O)Cc1ccc([N+](=O)[O-])cc1", "inhibition": 0.13}
{"molecule": "COC(=O)C1=C(c2ccc(F)cc2OCc2ccccc2)C[C@@H]2CC[C@H]1N2C(=O)NCc1ccc(C)cc1", "inhibition": 11.4}
{"molecule": "Cc1cc(=O)[nH]c(SCC(=O)NC2CCCCCC2)n1", "inhibition": 1.87}
{"molecule": "Cc1nnc(SCC(=O)NC2CCCCC2)[nH]c1=O", "inhibition": -4.1}
{"molecule": "COc1cc(C(=O)NNC(=O)c2cc(C)[nH]n2)cc(OC)c1OC", "inhibition": -0.74}
{"molecule": "COc1ccc(NC(=O)CN(C)C(=O)COc2ccccc2Cc2ccccc2)cc1", "inhibition": 10.9}
{"molecule": "COC(=O)CCCC1=CC2=CC(=O)C(C)(OC(=O)c3cccs3)C(=O)C2=CN1Cc1ccccc1", "note": "(stereo unspecified)", "inhibition": -3.58}
{"molecule": "Cc1[nH]c2ccccc2c1C(=O)C(=O)N1CCN(c2cccc(Cl)c2)CC1", "inhibition": 13.6}
{"molecule": "CCSc1ncnc2c1sc1nc3c(cc12)COC(C)(C)C3", "inhibition": 3.08}
{"molecule": "CC1(C)Cc2nc3sc4c(SCC(=O)O)ncnc4c3cc2CO1", "inhibition": 0.43}
{"molecule": "Cc1ccc(C)c(NC(=O)CN(C)C(=O)c2cccc(S(=O)(=O)N3CCN(Cc4ccccc4)CC3)c2)c1", "inhibition": 4.09}
{"molecule": "OCCCn1c(CCNc2nc(-c3ccc(Cl)cc3)cs2)nc2cc(C(F)(F)F)ccc21", "inhibition": 29.6}
{"molecule": "CN1CCN(/N=C/c2ccc(-c3ccccc3)cc2)CC1", "inhibition": 4.56}
{"molecule": "CN1CCN(/N=C/c2cccc(Cl)c2Cl)CC1", "inhibition": 4.06}
{"molecule": "COC(=O)c1ccc(CS(=O)(=O)c2ccc(C)cc2)o1", "inhibition": 2.36}
{"molecule": "Cc1ccc(NC(=O)CC2OC(=O)c3ccccc32)cc1S(=O)(=O)N1CCCCCC1", "note": "(stereo unspecified)", "inhibition": -3.23}
{"molecule": "Cc1nn(CCc2nn[nH]n2)c2nc(-c3ccc(C4CCCCC4)cc3)cc(C(F)(F)F)c12", "inhibition": 21.8}
{"molecule": "Cc1nn(CCc2nn[nH]n2)c2nc(-c3ccccc3)cc(C(F)(F)F)c12", "inhibition": 3.42}
{"molecule": "CC(C)(C)c1ccc(C(=O)N2CCC(=O)N(C(COCc3ccccc3)Cc3ccccc3)CC2)cc1", "note": "(stereo unspecified)", "inhibition": -7.28}
{"molecule": "C=CCNc1oc(-c2ccc(OCC)cc2)nc1C#N", "inhibition": 0.33}
{"molecule": "Cc1ccc(S(=O)(=O)N2CCN(Cc3nc4ccccc4n3C)CC2)cc1", "inhibition": -10.2}
{"molecule": "CC(OC(=O)c1nc(Cl)ccc1Cl)C(=O)Nc1ccc2c(c1)OCCO2", "note": "(stereo unspecified)", "inhibition": 23.5}
{"molecule": "Cc1ccc(OCCCCN2CCCCC2)c(C)c1", "inhibition": 0.08}
{"molecule": "Cc1ccc(OCCCCNC2CCCCC2)c(C)c1", "inhibition": 0.93}
{"molecule": "O=C(COC(=O)C1=Cc2ccccc2OC1)NCc1ccccc1", "inhibition": -0.53}
{"molecule": "Cc1ccc2c(c1)N(CC(=O)OC(CC(C)C)C(=O)NC1CCCC1)C(=O)CO2", "note": "(stereo unspecified)", "inhibition": 0.6}
{"molecule": "Cc1nc(NC(=O)c2ccccc2)sc1C1(C)CC(c2ccccc2F)=NO1", "note": "(stereo unspecified)", "inhibition": -0.28}
{"molecule": "Cc1nc(-c2ccccc2)sc1C1(C)CC(c2ccc(OC(F)(F)F)cc2)=NO1", "note": "(stereo unspecified)", "inhibition": 1.65}
{"molecule": "CN1C(=O)C(O)(CC(=O)c2cccnc2)c2ccccc21", "note": "(stereo unspecified)", "inhibition": -2.52}
{"molecule": "CCC1CN(C(=O)N2CCC(C(=O)NCc3ccc(C)o3)CC2)c2cc(C)ccc2O1", "note": "(stereo unspecified)", "inhibition": -5.76}
{"molecule": "Cc1ccnc(N/C=C(/NC(=O)c2ccccc2)C(=O)NN)n1", "inhibition": 2.37}
{"molecule": "COc1ccc(-n2c(C)cc(C(=O)COC(=O)Cn3cnc4ccccc43)c2C)cc1", "inhibition": 5.9}
{"molecule": "COc1ccc(C(=O)OCC2CC(c3ccccc3)=NO2)cc1OC", "note": "(stereo unspecified)", "inhibition": 2.23}
{"molecule": "COc1ccccc1C1=NOC(COC(=O)c2ccc(Br)cc2)C1", "note": "(stereo unspecified)", "inhibition": 66.3}
{"molecule": "COC(C[C@H]1O[C@H]1C(=O)[C@@H](C)OCc1ccccc1)OC", "inhibition": -3.98}
{"molecule": "Cc1ccc(NC(=O)/C(C#N)=N/Nc2ccc(C(=O)O)cc2)c(C)c1", "inhibition": -9.1}
{"molecule": "CCOC(=O)C1CCN(Cc2coc3c(Cl)cc(Cl)cc3c2=O)CC1", "inhibition": 10.8}
{"molecule": "COc1ccc(F)cc1S(=O)(=O)NCc1ccccc1", "inhibition": -3.97}
{"molecule": "CCN(c1ccc(OC)cc1)S(=O)(=O)c1ccc2c(c1)CCN2C(=O)CCC(=O)O", "inhibition": -2.77}
{"molecule": "c1ccc2c(c1)CCc1ccccc1C2=C1CCNCC1", "inhibition": -0.99}
{"molecule": "CCOC(=O)N1CCC(=C2c3ccc(Cl)cc3CCc3cccnc32)CC1", "inhibition": 2.73}
{"molecule": "CC(C)(C)NC(=O)C(c1ccco1)N(C(=O)Cn1nnc(-c2ccc(F)cc2)n1)c1cccc(F)c1", "note": "(stereo unspecified)", "inhibition": 5.34}
{"molecule": "Cc1cc(N2CCN(Cc3nc(-c4ccc(F)cc4)oc3C)CC2)cc(C)n1", "inhibition": 9.44}
{"molecule": "Cc1cc(N2CCN(Cc3nc(-c4ccc(Cl)cc4)oc3C)CC2)cc(C)n1", "inhibition": 15.9}
{"molecule": "O=c1cnnc(SCCc2ccccc2)[nH]1", "inhibition": -11.7}
{"molecule": "COc1ccc(-c2nnc3ccc(SC)nn23)cc1", "inhibition": 12.5}
{"molecule": "O=C(O)Cn1ccc2ccccc21", "inhibition": -3.21}
{"molecule": "CC(C)Cn1c(CN2CCN(C)C(CCO)C2)nc2ccccc21", "note": "(stereo unspecified)", "inhibition": -7.61}
{"molecule": "O=C(CN1CCN(c2ncccn2)CC1)N1CCCc2c1c(=O)oc1ccc(O)cc21", "inhibition": 6.59}
{"molecule": "CC(=O)Oc1ccc2oc(=O)c3c(c2c1)CCCN3C(=O)CN1CCN(c2ncccn2)CC1", "inhibition": -4.05}
{"molecule": "O=C(NCCNC(=O)c1ccc(Cl)cc1Cl)c1ccccn1", "inhibition": 0.45}
{"molecule": "CCCc1cc(=O)[nH]c(SCC(=O)N2c3ccccc3NC(=O)C2(C)C)n1", "inhibition": 3.32}
{"molecule": "CC1=C(C(=O)N2CCOCC2)C(c2cc(C)cs2)NC(=O)N1", "note": "(stereo unspecified)", "inhibition": 2.64}
{"molecule": "Cc1ccc(F)cc1NC(=O)COC(=O)c1ccc2ncsc2c1", "inhibition": -5.07}
{"molecule": "c1ccc(C[C@H]2CN=C(Nc3ccccc3)N2CCCC2CCCCC2)cc1", "inhibition": 22.3}
{"molecule": "c1ccc(C[C@H]2CN=C(Nc3ccccc3)N2CCC2CCCC2)cc1", "inhibition": 30}
{"molecule": "O=C(O)C(Cc1c[nH]c2ccccc12)NS(=O)(=O)c1cccc(Cl)c1Cl", "note": "(stereo unspecified)", "inhibition": -3.04}
{"molecule": "COc1ccc(NC(=O)CN(C)CC(=O)Nc2sc3c(c2C#N)CCC3)cc1", "inhibition": -8.9}
{"molecule": "Cc1ccc(NC(=O)CN(C)CC(=O)Nc2sc3c(c2C(N)=O)CCC3)cc1", "inhibition": 66.6}
{"molecule": "CC(=O)OC(c1nc2ccccc2c(=O)n1C1CC2(OC1=O)c1ccccc1N1C(=O)C(C)(C)N(O)C12)C(C)C", "note": "(stereo unspecified)", "inhibition": -6.29}
{"molecule": "Cc1ccc(N2C(=O)NC(=O)/C(=C/C=C/c3ccco3)C2=O)cc1", "inhibition": 53.8}
{"molecule": "Cc1ccc(N2C(=O)NC(=O)/C(=C\\C=C\\c3ccco3)C2=O)cc1", "inhibition": -4.11}
{"molecule": "Cc1cc(NC(=O)CSCC(=O)N(C)Cc2ccc(F)cc2)no1", "inhibition": -22.2}
{"molecule": "Fc1ccc(-c2csc3ncnc(Nc4ccc(N5CCOCC5)cc4)c23)cc1", "inhibition": 28.8}
{"molecule": "Cc1ccc(-c2csc3ncnc(Nc4ccc(C(=O)O)cc4)c23)cc1", "inhibition": 6.21}
{"molecule": "O=C1c2cccc3c([N+](=O)[O-])c(O)cc(c23)C(=O)N1Nc1ccccc1", "inhibition": -8.23}
{"molecule": "O=C(Nc1ccccc1)NC1CCCCC1", "inhibition": 7.91}
{"molecule": "CCC(=O)N1c2ccc(S(=O)(=O)NCc3ccccc3)cc2CC1C", "note": "(stereo unspecified)", "inhibition": 3.62}
{"molecule": "COc1nc(-c2ccccc2)cc(-c2ccccc2)n1", "inhibition": 11.4}
{"molecule": "COc1ccc(-c2cc(-c3ccccc3)nc(NN)n2)cc1OC", "inhibition": 2.81}
{"molecule": "CC(C)Cn1c(SCC(=O)N2CCc3ccccc3C2)nc2cc(Cl)ccc2c1=O", "inhibition": -3.67}
{"molecule": "CCCCN(CC)CCNC(=O)c1cn(C)c(=O)c2c1c1ccccc1n2C", "inhibition": -0.73}
{"molecule": "Cc1cc(C)n2nc(CCc3ccccc3)nc2n1", "inhibition": 0.58}
{"molecule": "CCCCCCCC(=O)NNC(=O)c1ccc([N+](=O)[O-])cc1", "inhibition": 3.14}
{"molecule": "CCCCC(=O)NNC(=S)NC(=O)c1cccc([N+](=O)[O-])c1", "inhibition": 29}
{"molecule": "COc1ccc2oc(=O)c(C(=O)NCc3ccc(C)cc3)cc2c1", "inhibition": -2.24}
{"molecule": "COc1cc2c(cc1OC)C1=C(C#N)CCC(=O)N1CC2", "inhibition": 7.82}
{"molecule": "Cc1cc(C)n(-c2nc(Nc3ccccc3)nc(-n3nc(C)cc3C)n2)n1", "inhibition": 15.3}
{"molecule": "CNc1nc(C)nc(-n2nc(C)cc2C)n1", "inhibition": -0.69}
{"molecule": "Cc1cccc(NC(=O)COC(=O)Cc2cccs2)c1C", "inhibition": 4.38}
{"molecule": "Cc1ccc(C)c(N2CN(CCC3=CCCCC3)CNC2=S)c1", "inhibition": -4.98}
{"molecule": "C[C@@H]1O[C@@H](O[C@H]2[C@H](Oc3cc(O)c4c(c3)OC(c3ccc(O)cc3)CC4=O)O[C@H](CO)[C@@H](O)[C@@H]2O)[C@H](O)[C@H](O)[C@H]1O", "note": "(stereo partly specified)", "inhibition": -2.06}
{"molecule": "C[C@@H]1O[C@@H](O[C@H]2[C@H](Oc3cc(O)c4c(c3)O[C@H](c3ccc(O)cc3)CC4=O)O[C@H](CO)[C@@H](O)[C@@H]2O)[C@H](O)[C@H](O)[C@H]1O", "inhibition": -0.33}
{"molecule": "CCCCc1nc2cc(C(=O)N3CCCCC3CCNC(C)=O)ccc2o1", "note": "(stereo unspecified)", "inhibition": 7.94}
{"molecule": "CCC(CC)c1nnc(NC(=O)c2cc([N+](=O)[O-])ccc2N2CCOCC2)s1", "inhibition": 5.48}
{"molecule": "CCN1CCN(C(=S)NC(=O)/C=C/c2cccs2)CC1", "inhibition": -0.91}
{"molecule": "O=C(NCCC1=CCCCC1)NC1CCCCC1", "inhibition": 7.21}
{"molecule": "NC(=O)NCCC1=CCCCC1", "inhibition": 7.39}
{"molecule": "O=C1N[C@@H](Cc2c[nH]c3ccccc23)COC(=O)[C@@H](Cc2ccc(F)cc2)C/C=C\\C[C@H]1CC(=O)N(CCO)Cc1ccccc1", "inhibition": 4.64}
